Measured values reported in PubChem BioAssay AID1211 (NMMLSC, 2008).
Activity calls are given as the source filed them. How the calls were made is not given here.

biological target: Estrogen receptor (Homo sapiens) (UniProt P03372); assay: ERalpha ligand binders by competition, primary screen, cell-based, Cos7 ERalpha-GFP, flow cytometry (AID 1211); conditions: fluorescent ligand competition, at 10 µM, stronger effect = higher value;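 further: 0% = DMSO vehicle wells and 100% = no E2-Alexa633 signal left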
Sequence (P03372 whole entry, looked up): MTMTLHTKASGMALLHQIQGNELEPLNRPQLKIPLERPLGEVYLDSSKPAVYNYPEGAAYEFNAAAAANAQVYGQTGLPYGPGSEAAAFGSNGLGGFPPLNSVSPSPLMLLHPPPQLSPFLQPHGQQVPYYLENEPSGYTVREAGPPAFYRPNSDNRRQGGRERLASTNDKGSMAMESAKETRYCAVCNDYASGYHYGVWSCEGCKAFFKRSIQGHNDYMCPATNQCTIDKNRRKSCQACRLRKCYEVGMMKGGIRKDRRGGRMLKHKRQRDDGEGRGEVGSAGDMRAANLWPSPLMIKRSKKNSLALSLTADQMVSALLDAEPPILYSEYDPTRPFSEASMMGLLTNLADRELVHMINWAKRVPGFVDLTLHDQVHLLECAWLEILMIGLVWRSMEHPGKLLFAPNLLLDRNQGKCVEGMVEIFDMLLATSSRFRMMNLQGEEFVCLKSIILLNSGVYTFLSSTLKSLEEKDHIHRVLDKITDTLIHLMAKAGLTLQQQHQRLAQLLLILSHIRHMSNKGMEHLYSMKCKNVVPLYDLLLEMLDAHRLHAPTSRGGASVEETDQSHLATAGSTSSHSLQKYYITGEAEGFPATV

Inhibition of ligand binding, inactive:
COc1ccc(CNC(=O)COC(=O)c2cc(-c3ccco3)nc3ccccc23)cc1 20%
CCOC(=O)c1ccc2c(c1)C1C=CCC1C(C(=O)O)N2 (stereo not given) 51%
COc1cc(C2C3C(C)N(C)C(=O)N(C)C3N(C)C(=O)N2C)ccc1O (stereo not given) 0%
CC(=O)c1ccc2c(c1)C1C=CCC1C(c1ccncc1)N2 (stereo not given) 9%
CC(C)CN(Cc1c(O)ccc2c3c(c(=O)oc12)CCC3)CC(C)C 6%
CCOc1ccc(NS(=O)(=O)c2ccc3c(c2)[C@H]2C=CC[C@H]2[C@@H](c2ccc([N+](=O)[O-])cc2)N3)cc1 9%
Nc1ccc(-c2nc3c(Cl)c(N)ccc3[nH]2)cc1 14%
COc1cc2c3c(c1)/C(=C1/SC(NC(C)=O)=NC1=O)C(=O)N3C(C)(C)C=C2C 29%
COc1ccc(CCn2c(SCC(=O)Nc3cc(C)on3)nc3ccsc3c2=O)cc1OC 33%
COc1ccc(NC2=CC(c3cccc(OC)c3)N(c3ccc(OC)cc3)C2=O)cc1 (stereo not given) 48%
Cc1nn(-c2ccccc2)c2sc(C#N)c(N)c12 17%
O=C(O)COc1cc2oc(=O)c3c(c2cc1Cl)CCCC3 0%
COc1ccc(-c2nnc(SCC(=O)c3cc(C)n(Cc4cccs4)c3C)o2)cc1 35%
CCOc1ccccc1-c1nc(-c2ccc(NC(=O)c3ccc(Br)o3)cc2)no1 52%

Inhibition of ligand binding, active:
Cc1cc(C)c2c(c1)NC(c1cc3c(cc1Br)OCO3)C1CC=CC21 (stereo not given) 79%
